Assay results as given in PubChem BioAssay AID1159580 (chemical genetic matrix, 2015).
About 2,000 (36%) of roughly 5,500 compounds were called active. Another 18% or so got no clear call; they are omitted. Cut-off read from the data, not from the text of the source: active = normalized growth mostly below about 0.91 (no sharp cut-off); inconclusive = no clear call, values can overlap the other calls; inactive = mostly above about 0.92. The list shows a part of the results.

Test: chemical genetic growth profiling, strain panel (AID 1159580);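 note: tested at 20 µM; growth read once vehicle control cultures reached saturation at 30 °C; 1 = growth at the plate median or of vehicle wells; lower values mean less growth of the strain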
Settings: growth OD
[1] = S. cerevisiae deletion strains, locus YAL013W, strain DEP1, hits give low values
[2] = S. cerevisiae deletion strains, locus YBR229C, strain ROT2, hits give low values
[3] = S. cerevisiae deletion strains, locus YDL101C, strain DUN1, hits give low values
[4] = S. cerevisiae deletion strains, locus YDR150W, strain NUM1, hits give low values
[5] = S. cerevisiae deletion strains, locus YEL061C, strain CIN8, hits give low values
[6] = S. cerevisiae deletion strains, locus YGR078C, strain PAC10, hits give low values
[7] = S. cerevisiae deletion strains, locus YHR030C, strain SLT2, hits give low values
[8] = S. cerevisiae deletion strains, locus YHR087W, strain rtc3, hits give low values
[9] = S. cerevisiae deletion strains, locus YJR043C, strain POL32, hits give low values
[10] = S. cerevisiae deletion strains, locus YJR075W, strain HOC1, hits give low values
[11] = S. cerevisiae deletion strains, locus YLR039C, strain RIC1, hits give low values
[12] = S. cerevisiae deletion strains, locus YLR058C, strain SHM2 (second series), hits give low values
[13] = S. cerevisiae deletion strains, locus YLR085C, strain ARP6, hits give low values
[14] = S. cerevisiae deletion strains, locus YLR262C, strain YPT6, hits give low values
[15] = S. cerevisiae deletion strains, locus YML094W, strain GIM5, hits give low values
[16] = S. cerevisiae deletion strains, locus YMR219W, strain ESC1, hits give low values
[17] = S. cerevisiae deletion strains, locus YMR263W, strain SAP30, hits give low values
[18] = S. cerevisiae deletion strains, locus YMR307W, strain GAS1, hits give low values
[19] = S. cerevisiae deletion strains, locus YNL153C, strain GIM3, hits give low values
[20] = S. cerevisiae deletion strains, locus YNL298W, strain CLA4 (second series), hits give low values
[21] = S. cerevisiae deletion strains, locus YNL322C, strain KRE1, hits give low values
[22] = S. cerevisiae deletion strains, locus YNR030W, strain Alg12, hits give low values
[23] = S. cerevisiae deletion strains, locus YPL055C, strain LGE1, hits give low values
[24] = S. cerevisiae deletion strains, locus YPL241C, strain CIN2, hits give low values
[25] = S. cerevisiae deletion strains, locus YPR135W, strain CTF4, hits give low values

Measured: normalized growth

Cc1c(-c2csc(-c3ccc(Cl)cc3)n2)sc2ccc(Cl)cc12
inactive: [1] 1.03 | [2] 1.03 | [3] 1.05 | [4] 1.01 | [5] 0.996 | [6] 1.04 | S. cerevisiae deletion strains, locus YGR229C, strain SMI1, hits give low values 1.03 | [7] 1.07 | [8] 1.03 | [9] 1.04 | [10] 1.02 | [11] 1.07 | [12] 1.05 | [13] 1.05 | [14] 1.09 | [15] 1.04 | [16] 1.04 | [17] 1.02 | [18] 1.07 | [19] 1.02 | [20] 1.09 | [21] 1.04 | [22] 1.04 | S. cerevisiae deletion strains, locus YOL006C, strain TOP1, hits give low values 1.1 | [23] 0.999 | [24] 1.03 | [25] 1.07 | S. cerevisiae strains, strain wild type, hits give low values 1.04

N/C(=N/O)c1cnccc1C(F)(F)F
inactive: [1] 0.987 | [2] 1.01 | [3] 1.01 | S. cerevisiae deletion strains, locus YDL134C, strain PPH21, hits give low values 0.999 | [4] 0.986 | [5] 0.998 | [6] 0.994 | [7] 0.978 | [8] 0.986 | S. cerevisiae deletion strains, locus YJL187C, strain SWE1, hits give low values 0.991 | [9] 0.993 | [10] 0.993 | S. cerevisiae deletion strains, locus YKL190W, strain CNB1, hits give low values 0.997 | [11] 1.04 | [12] 0.993 | [13] 0.976 | [14] 0.99 | [15] 1.05 | [16] 0.996 | [17] 0.977 | [18] 0.958 | [19] 1.01 | [20] 0.996 | [21] 1 | [22] 0.999 | [23] 0.989 | [24] 1.03 | [25] 1.01

FC(F)(F)c1ccncc1-c1nc(-c2ccc(Cl)cc2)cs1
inactive: S. cerevisiae deletion strains, locus YAR019C, strain CDC15, hits give low values 0.982 | S. cerevisiae deletion strains, locus YBL105C, strain PKC1, hits give low values 0.984 | S. cerevisiae deletion strains, locus YBR135W, strain CKS1, hits give low values 0.98 | S. cerevisiae deletion strains, locus YBR136W, strain MEC1, hits give low values 0.982 | S. cerevisiae deletion strains, locus YBR160W, strain CDC28, hits give low values 0.985 | S. cerevisiae deletion strains, locus YDL017W, strain CDC7, hits give low values 0.991 | S. cerevisiae deletion strains, locus YDL028C, strain MPS1, hits give low values 0.978 | [3] 0.97 | S. cerevisiae deletion strains, locus YDL108W, strain KIN28, hits give low values 0.984 | S. cerevisiae deletion strains, locus YDL132W, strain cdc53, hits give low values 0.973 | S. cerevisiae deletion strains, locus YDL214C, strain PRR2, hits give low values 0.914 | S. cerevisiae deletion strains, locus YDR052C, strain DBF4, hits give low values 0.989 | S. cerevisiae deletion strains, locus YDR054C, strain cdc34, hits give low values 0.979 | S. cerevisiae deletion strains, locus YDR226W, strain ADK1, hits give low values 0.979 | S. cerevisiae deletion strains, locus YDR477W, strain SNF1, hits give low values 0.949 | S. cerevisiae deletion strains, locus YER123W, strain YCK3, hits give low values 0.852 | S. cerevisiae deletion strains, locus YER133W, strain GLC7, hits give low values 0.936 | S. cerevisiae deletion strains, locus YFL009W, strain cdc4, hits give low values 0.981 | S. cerevisiae deletion strains, locus YFL029C, strain CAK1, hits give low values 0.977 | S. cerevisiae deletion strains, locus YFR003C, strain YPI1, hits give low values 0.985 | S. cerevisiae deletion strains, locus YFR019W, strain FAB1, hits give low values 0.887 | S. cerevisiae deletion strains, locus YFR028C, strain CDC14, hits give low values 0.976 | S. cerevisiae deletion strains, locus YGR040W, strain KSS1, hits give low values 0.923 | S. cerevisiae deletion strains, locus YGR052W, strain FMP48, hits give low values 0.869 | S. cerevisiae deletion strains, locus YGR092W, strain DBF2, hits give low values 0.933 | S. cerevisiae deletion strains, locus YHR079C, strain IRE1, hits give low values 0.775 | S. cerevisiae deletion strains, locus YHR082C, strain KSP1, hits give low values 1 | S. cerevisiae deletion strains, locus YHR205W, strain SCH9, hits give low values 0.894 | S. cerevisiae deletion strains, locus YIL147C, strain SLN1, hits give low values 0.987 | S. cerevisiae deletion strains, locus YJL095W, strain BCK1, hits give low values 0.759 | S. cerevisiae deletion strains, locus YJL128C, strain PBS2, hits give low values 0.896 | S. cerevisiae deletion strains, locus YJL157C, strain FAR1, hits give low values 0.927 | S. cerevisiae deletion strains, locus YJR016C, strain ILV3, hits give low values 0.979 | S. cerevisiae deletion strains, locus YJR066W, strain TOR1 (second series), hits give low values 0.937 | S. cerevisiae deletion strains, locus YJR066W, strain TOR1, hits give low values 1.01 | S. cerevisiae deletion strains, locus YKL048C, strain ELM1, hits give low values 0.955 | S. cerevisiae deletion strains, locus YKL067W, strain YNK1, hits give low values 0.922 | S. cerevisiae deletion strains, locus YKL101W, strain HSL1, hits give low values 0.919 | S. cerevisiae deletion strains, locus YKL193C, strain SDS22, hits give low values 0.986 | S. cerevisiae deletion strains, locus YKL203C, strain TOR2, hits give low values 1.01 | S. cerevisiae deletion strains, locus YLR133W, strain CKI1, hits give low values 0.911 | S. cerevisiae deletion strains, locus YLR403W, strain SFP1, hits give low values 0.934 | S. cerevisiae deletion strains, locus YML070W, strain DAK1, hits give low values 0.878 | S. cerevisiae deletion strains, locus YMR001C, strain CDC5, hits give low values 0.986 | S. cerevisiae deletion strains, locus YMR205C, strain PFK2 (second series), hits give low values 0.905 | S. cerevisiae deletion strains, locus YMR277W, strain FCP1, hits give low values 0.962 | S. cerevisiae deletion strains, locus YNL006W, strain LST8, hits give low values 0.99 | S. cerevisiae deletion strains, locus YNL020C, strain ARK1, hits give low values 0.906 | S. cerevisiae deletion strains, locus YNL161W, strain CBK1, hits give low values 0.971 | S. cerevisiae deletion strains, locus YNL183C, strain NPR1, hits give low values 0.774 | S. cerevisiae deletion strains, locus YNL207W, strain RIO2, hits give low values 0.987 | S. cerevisiae deletion strains, locus YNL222W, strain SSU72, hits give low values 0.98 | S. cerevisiae deletion strains, locus YNL307C, strain MCK1 (second series), hits give low values 0.922 | S. cerevisiae deletion strains, locus YOL078W, strain AVO1, hits give low values 0.972 | S. cerevisiae deletion strains, locus YOL136C, strain PFK27, hits give low values 0.868 | S. cerevisiae deletion strains, locus YOR061W, strain CKA2, hits give low values 0.933 | S. cerevisiae deletion strains, locus YOR119C, strain RIO1, hits give low values 0.975 | S. cerevisiae deletion strains, locus YOR231W, strain MKK1, hits give low values 0.766 | S. cerevisiae deletion strains, locus YOR329C, strain SCD5, hits give low values 0.981 | S. cerevisiae deletion strains, locus YPL031C, strain PHO85, hits give low values 0.917 | S. cerevisiae deletion strains, locus YPL153C, strain RAD53, hits give low values 0.917 | S. cerevisiae deletion strains, locus YPL204W, strain HRR25, hits give low values 0.908 | S. cerevisiae deletion strains, locus YPL209C, strain IPL1, hits give low values 0.987 | S. cerevisiae deletion strains, locus YPR025C, strain CCL1, hits give low values 0.988 | S. cerevisiae deletion strains, locus YPR106W, strain ISR1, hits give low values 0.956 | S. cerevisiae deletion strains, locus YPR111W, strain DBF20, hits give low values 0.949 | S. cerevisiae deletion strains, strain NNK1, hits give low values 0.942 | S. cerevisiae deletion strains, strain TSCII, hits give low values 0.972
active: [7] 0.78 | S. cerevisiae deletion strains, locus YLR113W, strain HOG1, hits give low values 0.686 | S. cerevisiae deletion strains, locus YPL256C, strain CLN2, hits give low values 0.682
